Screening results: PubChem, National Center for Advancing Translational Sciences (NCATS)
Pf growth 48h = inhibits P. falciparum growth in the first generation, 48 h. hit rate 5.9% among 310,000. Potency, µM (titrated, usually from 28.7 µM), without a hit: at the highest dose activity change, negative = inhibition, most hits filed as inhibitors. P. falciparum luciferase growth in erythrocytes, 48 h; also: potency is read from the fitted curve at half-maximal effect; % is scaled to controls: 0 for no effect and ±100 for the full control effect
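Compounds are pin-transferred into medium, infected erythrocytes (2% hematocrit, 0.1% parasitemia final) are added, and plates sit one parasite generation at 37 C in 5% CO2. Detection reagent is then added and luminescence measured.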
Pf growth 96h = inhibits malaria parasite growth, 96 h | P. falciparum luciferase reporter growth, 96 h | Potency, µM (titrated, usually from 28.7 µM), for the others: at the highest dose activity change, negative = inhibition, actives largely listed as inhibitors | hit rate 6.9% among 320,000; also: potency is read from the fitted curve at half-maximal effect; % is scaled to controls: 0 for no effect and ±100 for the full control effect
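Compounds incubated with erythrocytes infected by luciferase-expressing P. falciparum (2% hematocrit, 0.05% parasitemia final) for 96 hours, 37 C in 5% CO2. Growth inhibition scored as decreased luciferase luminescence.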
AMA1 RON2 block = AMA1-RON2 (P. falciparum) interaction inhibition; AlphaScreen AMA1-biotinylated RON2 peptide binding; Potency, µM (doses to about 58.2 µM), for the others: at the top dose activity change, negative = inhibition, hits mostly inhibitors; hit rate 0.2% among 360,000; AID 720542;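 also: potency is read from the fitted curve at half-maximal effect; 0% = vehicle wells and -100% = peptide control; nearly all actives have a fitted effect of over 45% in size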
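AMA1 (3D7) with his tag at 25 nM final met compounds first, then biotinylated RON2 peptide at 25 nM; detection used donor plus acceptor beads, 10 µg/mL apiece, read by AlphaScreen after 30 min at room temperature.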
CHX counter = counter-screen for Shiga toxin inhibitors: cycloheximide protein synthesis inhibition. cell reporter, cycloheximide protein synthesis inhibition counterscreen. max response, %. hit rate 12% among 300,000. AID 2314; in the data active = max response mostly above about 13%, no sharp cut-off; inactive = mostly below about 14%; also: read at 38.3 µM for the half of the compounds with a filed dose; 0% is about no effect
Shiga inhibitor = Shiga toxin inhibition; Vero cells, Shiga toxin protein synthesis inhibition reporter; inhibition, % at 38.7 µM; hit rate 9.2% among 290,000; AID 2315; in the data active = inhibition mostly above about 28%, no sharp cut-off; inactive = mostly below about 43%; also: 0% is about no effect
HCV inh = HCV inhibition; hit rate 3.4% among 340,000; Potency, µM (series often up to 41.8 µM), inactives show top-dose activity change, negative = inhibition, hits mostly inhibitors; Huh7.5.1 HCVcc-Cre infection, luciferase reporter, 44 h; also: potency is read from the fitted curve at half-maximal effect; % is scaled to controls: 0 for no effect and ±100 for the full control effect
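HCVcc-Cre virus at an moi near 0.5 was added right after compound to cells cultured 4 h from seeding (1,000 cells/well). Luciferase activity was determined 44 h later, 15 min after substrate addition at RT.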
Numbers without * were called inactive; u = inconclusive; x = no result shown; ! = repeats disagree; [ ] = dose if it differs, or a comment. A selection: hits, their analogues and other compounds. The true share with any hit is near 21%. Unless noted, calls follow the shape of the dose curve; as a rule, active = well fitted curve in the direction sought with a large enough effect; inconclusive = small, poorly fitted or top-dose-only effect, or another doubt; inactive = no such curve, though single readings can be large; an effect the other way counts as inactive or inconclusive.

SMILES	Pf growth 48h	Pf growth 96h	AMA1 RON2 block	CHX counter	Shiga inhibitor	HCV inh
COC(=O)[C@@]12C[C@@H](CC(=O)NCc3ccc(C)o3)C(=O)N(Cc3cccc4ccccc34)C1=CCC(C)(C)C2	x	x	-22.8%	x	x	x
Cc1cc(NC(=O)c2ccc(Cl)c([N+](=O)[O-])c2)no1	37.8%	-2.6%	44.8%	7.4	8.1	-6.7%
O=C(CN(C(=O)c1csnn1)c1ccccc1C(F)(F)F)NC1CCCCC1	-4.1%	0.5%	1.8%	-0.5	23.5	-5.9%
COc1ccc(C(=O)c2cn(CC(=O)Nc3cc(OC)cc(OC)c3)c3ccc(OC)cc3c2=O)cc1	-6.4%	-4.4%	x	x	x	x
O=C(CC(=O)Nc1ccccc1F)Nc1ccccc1F	-11.1%[0.00184 µM]	u	-4.2%	6.8	7.2	6.0%
CCN(Cc1ccccc1)CC(O)COC(c1ccc(OC)cc1)c1ccc(OC)cc1 (stereo not drawn)	14.7µM*	9.28µM*	-27.7%	-6.2	-13.0	u
CCC(CC)C(=O)N(C)c1c(C)nc2c(OCc3ccc(C#N)cc3)cccn12	x	x	4.6%	x	x	x
Nc1nc(OCC2CCCCC2)c2[nH]cnc2n1	u	u	3.4%	0.9	-0.3	-6.2%
Cc1ccc(S(=O)(=O)N(C)C)cc1NC(=S)N1CCc2ccccc21	-1.5%	4.5%	0.0%	-2.3	-10.5	-11.7%
CN1C(=O)/C(=C\c2ccccc2F)Sc2ccc(C(=O)NC3CCN(Cc4ccccc4)CC3)cc21	1.65µM*	u	-18.5%	3.9	-4.0	3.98µM*
O=C(NCc1ccc(F)cc1Cl)C1CCN(S(=O)(=O)N2CCCCC2)CC1	-18.1%	3.29µM*	0.0%	4.8	-7.4	-21.8%
CCOC(=O)C1(CC2CCCCO2)CCN(Cc2nccn2-c2ccc(OC)cc2)CC1 (stereo not drawn)	10.4µM*	-11.0%	5.7%	-1.5	-7.2	5.3%
Cc1ccc(NS(=O)(=O)c2ccc(C)c(C(=O)NCC(c3ccccc3)N(C)C)c2)cc1 (stereo not drawn)	u	-20.3%	-7.6%	x	x	u
CC(C)(C)NC(=O)NC(=O)CSc1nnc(COc2ccccc2Cl)o1	24.5%	x	2.1%	15.2*	39.7	-5.6%
COc1ccc(-n2c(=O)cc(N3CCN(c4ccccc4)CC3)[nH]c2=O)cc1	2.8%	u	-18.0%	60.3*	-12.2	18.7%
COc1c(Cl)cc(Cl)cc1C(=O)Nc1ccc(NC(=O)c2cccs2)cc1	9.28µM*	13.1µM*	-1.0%	2.8	-11.5	u
CNC(=O)C[C@H]1C(=O)N(Cc2ccccc2)C[C@@H]1Cc1ccccc1	x	x	7.7%	x	x	x
Cc1cc(NC(=O)c2ccccc2)ncc1NC(=O)c1ccco1	33.3%	x	-10.9%	18.0*	87.4*	-1.6%
C=C1C(=O)C2=CC1CCC(=O)C1(C)CCC(OC(C)=O)C(C)(C)C1CC2O (stereo not drawn)	x	x	11.8%	x	x	11.2µM*
COCCOC(=O)C1=C(C)NC(C)=C(C(=O)OC(C)C)C1c1cccc([N+](=O)[O-])c1 (stereo not drawn)	9.28µM*	6.57µM*!	-4.2%	-2.8	-10.8	u
O=C(Nc1ccccc1C(=O)O)c1cccc(NC(=O)c2ccccc2Cl)c1	15.2%	10.4µM*	-2.0%	1.7	x	9.8%
Cc1ccc(C(C)C)c(OCC(O)CN2CCc3ccccc3C2)c1 (stereo not drawn)	u	u	0.0%	-5.0	-23.5	u
Nc1nonc1C(=O)N/N=C/c1ccc(-c2ccc(Cl)c(C(=O)O)c2)o1	38.1%	u	-1.9%	14.2*	48.4*	5.6%
COC(=O)c1ccccc1C(=O)c1ccc2c(c1)NC(=O)CO2	4.3%	25.9%	7.3%	-1.3	24.8	-16.2%
COc1ccc(-c2c(C(F)(F)F)nn(C)c2NC(C)=O)cc1	u	u	4.3%	-1.1	-26.6	-0.5%
SMILES	Pf growth 48h	Pf growth 96h	AMA1 RON2 block	CHX counter	Shiga inhibitor	HCV inh
Cc1ccc(-c2cc(-c3ccccc3)nc(Cl)n2)cc1	-2.9%	0.0%	35.9%	46.2*	127.9*	u
O=C(c1cc(-c2ccc(Cl)cc2Cl)on1)N1CCOCC1	169.3%	-13.2%	19.6%	25.2*	58.9	-4.6%
O=C(COc1ccc2c3c(c(=O)oc2c1)CCC3)Nc1ccc(CN2CCOCC2)cc1	u	u	6.2%	1.5	-1.3	-3.4%
COCCNC(=O)CN1CCC(NC(=O)Nc2ccccc2)CC1	6.1%	x	1.2%	1.9	17.0	7.3%
Cc1ccc(S(=O)(=O)/N=C(/NNC(=O)c2cccc(Cl)c2)c2ccccc2)cc1	218.2%	u	64.6%	33.4*	99.2*	14.6%
O=C(O)CSc1nc(-c2cccs2)cc(C(F)(F)F)n1	4.7%	-15.1%	9.3%	10.3	12.5	-21.8%
O=C(CCC(=O)N1CCOCC1)Nc1ccc(Cl)c(Cl)c1	-17.1%	4.3%	-18.4%	-1.1	4.2	9.3%
O=C(CSc1nnc(NC(=O)C2CCC2)s1)Nc1ccccc1Br	-7.4%	1.6%	6.0%	-2.1	-9.2	12.1%
COC(=O)N1N=C(c2ccc(Br)cc2)CC1(O)C(F)(F)F (stereo not drawn)	104.1%	8.6%	-10.0%	47.3*	40.1*	-5.4%
CCN(CC)S(=O)(=O)c1cc(NC(=O)Cc2ccc(S(=O)(=O)N3CCOCC3)s2)ccc1Cl	x	x	-6.2%	x	x	10µM*
c1ccc([C@H]2CN3C(=N2)Sc2ccccc23)cc1	71.7%	123.8%	-1.3%	x	x	u
O=C(Oc1ccccc1)c1cc2ccccc2o1	11.3%	x	30.6%	8.5	12.1	0.1%
Cc1ccsc1/C=N/NC(=O)C(N)=O	22.0%	43.5%	33.5%	35.2*	72.6	5.2%
COc1ccc(-c2cc3ccccc3s2)cc1[C@H]1[C@H]2C=CC[C@@H](C)[C@@H]2C(=O)N1Cc1ccccc1	-1.3%	u	-2.1%	3.0	44.3	-15.7%[8.37 µM]
CC(C)Oc1ccc(F)cc1-c1cc(C(=O)NCc2ccc(F)cc2)[nH]n1	x	x	0.5%	x	x	x
NNC(=O)CCS(=O)(=O)c1ccc2ccccc2c1	-15.2%	u	122.4%	-1.1	2.0	-5.6%
COc1cccc(OC)c1C(=O)Nc1sc2c(c1C(N)=O)CCN(Cc1ccccc1)C2	u	u	-16.8%	1.1	-0.4	-5.7%
Cc1cc(N)ccc1-n1nc2ccccc2n1	x	x	-1.2%	x	x	4.9%
C#CCOCCOCCOCCNc1nc(N2CCN(C(=O)CCCCCCCCCCNC(=O)Cn3cc(CCCCCN)nn3)CC2)nc(N2CCN(C(=O)CCCCCCCCCCNC(=O)[C@H]([C@@H](C)CC)n3cc(CCCCCN)nn3)CC2)n1	10.4µM*	u	u	x	x	u
COc1ccc(S(=O)(=O)N(C)C[C@@H]2OCCCC[C@@H](C)Oc3ccc(NS(=O)(=O)c4cccs4)cc3C(=O)N([C@H](C)CO)C[C@@H]2C)cc1	x	x	11.7%	x	x	x
CCC1CCCCN1C(=O)c1ccc(OC)c(OC2CCN(C(C)=O)CC2)c1 (stereo not drawn)	-4.6%	17.6%	-2.0%	1.6	0.9	5.9%
CC1(C)Cc2nc3sc(C(=O)NCCCO)c(N)c3cc2CO1	67.3%	140.9%	16.9%	28.6*	90.5*	10.9%
COc1ccc(CN2CCOCCOCCN(Cc3ccc(OC)cc3)CCOCCOCC2)cc1	13.1µM*	u	-1.9%	-2.9	6.3	u
Cc1cccc(C(=Cc2ccc([N+](=O)[O-])cc2)C(=O)O)c1	x	x	-5.5%	x	x	x
